IMPase cell inh = IMPase inhibition in cells; CHO-M1 cells, IP1 accumulation, HTRF TR-FRET ratio; inhibition (IP1 accumulation), % at 46.1 µM; 120,000 tested, under 10 active; AID 901; active = well fitted curve in the direction sought with a large enough effect in the signal ratio, not every such curve was filed as active; inconclusive = small, poorly fitted or top-dose-only effect, or a change in a side signal; inactive = no such curve, though single readings can be large or run the other way; the % refers to the signal ratio;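 note: cells stimulated with carbachol in lithium chloride buffer; plate controls were DMSO basal wells for no effect and reference inhibitor wells for full effect; higher means more IMPase inhibition seen as more IP1 and lower FRET ratio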
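CHO-M1, 2000 cells/well, cultured 16–30 h; cpd up to 46 uM; carbachol (50 uM solution, stimulation buffer w/ 50 mM LiCl, pH 7.4), 30 min 37C; IP-One TR-FRET, 10 min RT; Ex 320/Em 665, 620; Hill-fit AC50.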
ALDH1A1 inh = inhibitors of human aldehyde dehydrogenase 1A1; P00352; Purified ALDH1A1, NADH fluorescence, propionaldehyde substrate; Potency, µM (titrated, usually from 75.3 µM), inactives show top-dose activity, negative = inhibition, hits mostly inhibitors; 220,000 compounds, 7.3% hits; AID 1030;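 note: potency is the fitted concentration of half-maximal effect; plate controls were no enzyme wells and a reference inhibitor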
Target sequence (P00352 whole entry, looked up): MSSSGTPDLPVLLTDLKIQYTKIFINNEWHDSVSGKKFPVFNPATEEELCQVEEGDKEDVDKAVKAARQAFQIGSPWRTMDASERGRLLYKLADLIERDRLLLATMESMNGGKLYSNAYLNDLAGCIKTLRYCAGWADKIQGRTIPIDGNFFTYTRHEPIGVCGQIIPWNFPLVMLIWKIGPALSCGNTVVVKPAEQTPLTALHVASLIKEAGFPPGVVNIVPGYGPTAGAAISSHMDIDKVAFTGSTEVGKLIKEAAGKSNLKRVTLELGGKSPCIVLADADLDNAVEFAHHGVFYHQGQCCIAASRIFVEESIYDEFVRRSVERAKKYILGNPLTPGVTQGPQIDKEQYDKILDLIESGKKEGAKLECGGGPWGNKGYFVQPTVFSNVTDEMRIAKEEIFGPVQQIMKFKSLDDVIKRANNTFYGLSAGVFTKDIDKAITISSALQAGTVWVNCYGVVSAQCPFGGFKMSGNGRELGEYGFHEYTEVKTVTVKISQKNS
HPGD inh = inhibitors of human 15-hydroxyprostaglandin dehydrogenase (HPGD) | purified HPGD, NADH fluorescence kinetic, PGE2 substrate | Potency, µM, inactives show at the highest dose activity change, negative = inhibition, actives largely listed as inhibitors | 150,000 compounds, 4.3% hits; note: potency is the fitted concentration of half-maximal effect
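NADH formation kinetics: reaction with 30 uM PGE2 and 1 mM NAD+ (final), 20 nM enzyme, Tris-HCl pH 8 with Tween 20, after 15 min compound preincubation at room temperature. Fluorescence change, last versus first of five reads.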
* marks the source's active call; other numbers are inactive results; u = inconclusive; x = no result given; ! = not confirmed by another sample. Compounds with a hit are over-represented: about 9% of the library has one in this group of screens. Unless noted, calls come from the whole dose curve; as a rule, active = well fitted inhibition curve with a large enough effect (not every such curve was filed as active); inconclusive = small, poorly fitted or top-dose-only effect, or another doubt; inactive = no such curve, though single readings can be large or run the other way. Unless noted, % is set by controls: 0 for no effect and ±100 for the full control effect.

SMILES	IMPase cell inh	ALDH1A1 inh	HPGD inh
Cc1cccc(C)c1NC(=S)NCCSc1ccc(Cl)cc1	x	4.7%	x
Cc1nn(CC2CCCCC2)c(N)c1-c1ccccc1	9.5	0.1%	-16.5%
COc1ccc(-n2c(=O)c(-c3cccc(C#N)c3)nc3cnc(N4CCNCC4)nc32)cc1	x	-17.1%	x
CC(=O)N1[C@H](Cc2ccccc2)C=C[C@]1(C)C(=O)NCc1ccc(C)o1	x	7.6%	22.4µM*!
CCNC(=S)N/N=C1\C(=O)c2cccc3cccc1c23	1.1	10µM*	-14.8%
Cc1ccccc1C(=O)Nc1cccc(-c2ccc3nncn3n2)c1	x	14.1µM*	x
CC(NC(=O)c1ccc(Nc2nc3ccccc3n3nnnc23)cc1)c1ccccc1 (centres undefined)	4.5	x	x
CCOc1ccc(-c2[nH]nc3c2C(c2ccc(O)cc2)C(C#N)=C(N)O3)cc1 (centres undefined)	3.9	17.8µM*	-29.0%
O=C1CC(C(=O)Nc2ccc(Cl)cc2)n2ncnc2N1 (centres undefined)	x	-9.2%	x
O=C(Cc1cccc2ccccc12)NCCOc1ccccc1F	x	17.1%	x
COc1cccc(C2c3[nH]c4ccccc4c3CCN2Cc2cccn2-c2ncccn2)c1 (centres undefined)	x	-1.0%	x
COc1c(Cl)ccc(Cl)c1C(=O)NC(=S)N1CCOCC1	x	6.1%	x
Cc1noc(C)c1C(=O)N1CCC2(CCCN(C(=O)NC(C)C)C2)CC1	x	15.8%	-8.5%
CCOC(=O)C1=C(C)NC(=S)NC1c1ccsc1 (centres undefined)	x	7.08µM*	x
COc1cccc(/C=N/NC(=O)C(=O)NCc2cccnc2)c1OC	x	15.8µM*	x
S=C(c1ccc(Br)cc1)N1CCN(Cc2ccccc2)CC1	3.7	u	31.6µM*
COc1cccc(C2=CC(c3ccccc3)n3ncnc3N2)c1 (centres undefined)	-2.7	u	u
CS(=O)(=O)N1N=C(c2ccccc2)CC1c1ccc2c(c1)OCO2 (centres undefined)	x	2.38µM*	-8.4%
Cc1ccc(C#CC[N+]2(CC#Cc3ccc(C)cc3)CCCCC2)cc1	-10.5	4.1%	-5.9%
COC(=O)c1cc(-c2ccc(Cl)cc2)n[nH]1	x	0.7%	x
Cc1ccc(Nc2nnc(SCC(=O)Nc3cc(C(=O)O)ccc3C)s2)c(C)c1	x	5.1%	x
Cn1cccc1/C=N/n1c(-c2ccc(Cl)cc2Cl)n[nH]c1=S	2.6	u	12.6µM*
Nc1nc(COc2ccc(F)cc2)nc(N2CCCCC2)n1	x	-2.2%	x
CCOc1nc(S(=O)(=O)c2ccc(C)cc2)c(Cl)s1	-0.2	6.6%	-8.8%
CCN(CC)C(=S)SCC(=O)NC12CC3CC(CC(C3)C1)C2	x	4.47µM*	14.1µM*
SMILES	IMPase cell inh	ALDH1A1 inh	HPGD inh
CCCCN(CCCNc1ncnc2nc[nH]c12)c1ccccc1	-5.1	-1.6%	-4.9%
CC1CCN(CC(=O)Nc2sc3c(c2C#N)CCC3)CC1	7.0	u	x
CCS(=O)(=O)c1nc(S(=O)(=O)c2ccc(Cl)cc2)c(NCCOC)s1	x	4.47µM*	x
Cc1ccc(-c2nc(=S)c3c(n2Cc2ccco2)CCCC3)cc1	0.4	12.6µM*	-23.2%
O=C(Nn1c(C2CCCCC2)nc2ccccc2c1=O)c1ccc([N+](=O)[O-])cc1Cl	x	u	-4.1%
O=CNCCCc1nc2ccccc2n1Cc1ccccc1	0.1	22.4µM*	-6.2%
Cn1nc(C(=O)NCc2ccco2)c2ccccc2c1=O	x	12.6µM*	-17.1%
COc1nc(OC)nc(N2CCC(NC(=O)C(Cc3ccc(C(C)C)cc3)NC(C)=O)CC2)n1 (centres undefined)	-14.3	-9.7%	-12.4%
CCCOC(=S)N/C(=N\S(=O)(=O)c1ccccc1)c1ccccc1	-2.5	14.1µM*	28.2µM*
COc1ccc(/C=C/C(=O)NCc2cccnc2)cc1	-3.3	0.4%	-19.1%
COc1cc2ccccc2cc1C(=O)N1CCN(C)CC1	7.6	u	u
Cc1ccc(OCc2nc3ccccc3n2CC(C)C)cc1	2.7	x	x
Cc1ccc(S(=O)(=O)N2CCCC(c3nc(-c4ccc(C)o4)no3)C2)cc1 (centres undefined)	3.5	u	-23.2%
COc1ccc(C/C(N)=N/OC(=O)Cc2ccc(OC)c(OC)c2)cc1	5.0	-5.5%	-5.9%
O=C(COC(=O)CNC(=O)c1ccccc1)Nc1ccc(Cl)cc1C(F)(F)F	x	5.0%	-9.8%
Cn1cc(Cl)c(C(=O)Nc2nc3ccc([N+](=O)[O-])cc3s2)n1	x	9.1%	x
CCn1c(COc2ccc3c(c2)OCO3)nnc1SCC(=O)c1ccccc1	5.5	u	22.4µM*
CCOC(=O)c1ccc2c(c1)n(CC)c(C)[n+]2CC	x	0.0%	x
CCCCCC1=C2CNC(C)(C(=O)OC)C=C2C(C)C1=O (centres undefined)	x	-8.2%	-7.0%
